GALR2 blocker: blocks the human galanin receptor 2; O43603; inhibition, % at 4 µM; GALR2-expressing cells, antagonist mode; hit rate 0.39% among 140,000; AID 828; in the data active = inhibition above about 27%;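 note: cells stimulated with galanin 1-16 at roughly its EC80; 0% = agonist challenge control and 100% = basal control without agonist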
Target sequence (O43603 whole entry, looked up): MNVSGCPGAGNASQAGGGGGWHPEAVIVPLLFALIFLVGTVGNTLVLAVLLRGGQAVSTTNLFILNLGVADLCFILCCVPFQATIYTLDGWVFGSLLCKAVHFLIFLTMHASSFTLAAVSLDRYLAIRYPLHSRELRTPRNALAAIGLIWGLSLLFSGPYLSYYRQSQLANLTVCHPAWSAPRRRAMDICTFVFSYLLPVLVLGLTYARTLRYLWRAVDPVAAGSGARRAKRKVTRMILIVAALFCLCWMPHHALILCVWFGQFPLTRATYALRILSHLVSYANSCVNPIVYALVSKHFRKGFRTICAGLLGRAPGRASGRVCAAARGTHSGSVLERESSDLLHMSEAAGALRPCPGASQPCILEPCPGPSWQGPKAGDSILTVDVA
S1P2 blocker: S1P2 (human) receptor antagonism. O95136. cell-based S1P2 antagonist assay, inhibition at 5 uM. inhibition, % at 5 µM. hit rate 0.21% among 97,000; in the data active = inhibition above about 45%;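 note: CRE beta-lactamase reporter cells expressing human S1P2 stimulated with S1P; 0% = agonist at EC80 alone and 100% = agonist plus reference antagonist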
LYP inh 2: inhibitors of human LYP (PTPN22) phosphatase; Q9Y2R2; recombinant LYP catalytic domain, DiFMUP fluorescence; inhibition, % at 2 µM; hit rate 0.21% among 96,000;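 active = inhibition at 2 µM at or above a set limit, the screen mean plus 3 SD, cut at about 24% in these data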;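 note: 0% = DMSO with enzyme and 100% = enzyme fully blocked by orthovanadate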
S1P2 ag: agonists of human S1P2 receptor; hit rate 0.46% among 97,000; O95136; activation, % at 4.5 µM; S1P2-expressing cell line, agonist reporter read-out; in the data active = activation above about 16%;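 note: 0% = vehicle low control and 100% = maximal reference agonist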
PTPN22 act: increases human PTPN22 phosphatase activity; Q9Y2R2; recombinant LYP, DiFMUP fluorescence; 0 = plate median, 100 = signal doubled; activation, % at 2 µM; hit rate 0.11% among 96,000; AID 697;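 active = activation at 2 µM above a set limit, the mean plus 5 SD, cut at about 37% in these data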
GALR2 ag: GALR2 (human) receptor agonism | activation, % (no concentration beside the values) | GALR2-expressing cells, agonist activation read-out | hit rate 0.48% among 140,000; in the data active = activation above about 5%, passing the limit was not always enough;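 note: 0% = vehicle buffer wells and 100% = reference agonist at full effect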
* hit, by the source's call. Sampled rows, rich in hits. Any-hit rate of the full collection: about 1.3%.

O=C1CN(c2ccc(Cl)cc2)C(=O)CN1NC(=S)Nc1ccc(Cl)cc1 was read as GALR2 blocker -3.7, S1P2 blocker -0.4, LYP inh 2 10.9, S1P2 ag -1.5, PTPN22 act -7.1 and GALR2 ag 1.1.
For Cc1cccn2c(=O)c3cc(C#N)c(=O)n(-c4c(C)n(C)n(-c5ccccc5)c4=O)c3nc12 the results were GALR2 blocker 4.6 and GALR2 ag -0.8.
Screening COc1ccc(C(=O)/C=C/N(C)C)cc1 returned GALR2 blocker 2.3, S1P2 blocker 9.8, LYP inh 2 8.7, S1P2 ag -4.7, PTPN22 act -6.5 and GALR2 ag -3.5.
For CC(=O)c1cc2c(cc1NC(=O)c1cc(C)nn1-c1ccccc1)OCO2 the results were GALR2 blocker 9.2 and GALR2 ag 14.8*.
CN(C)CC(C(=O)c1ccccc1)c1ccccc1 (stereo not given) was read as GALR2 blocker 41.9* and GALR2 ag -0.6.
O=c1[nH][nH]c(-c2ccccc2)c1C=Nc1cccc(Cl)c1 was read as GALR2 blocker 0.4, S1P2 blocker 24.9, LYP inh 2 -9.2, S1P2 ag -1.7, PTPN22 act 12.3 and GALR2 ag -1.6.
For CC(C)(C)Nc1nc(N2CCCC2)nc(N2CCCC2)n1 the results were GALR2 blocker 3.5, S1P2 blocker 46.7*, LYP inh 2 9.4, S1P2 ag -7.1, PTPN22 act -8.1 and GALR2 ag -1.1.
Screening Nc1nc(-c2ccccc2)cn1N returned GALR2 blocker -16.0, S1P2 blocker 4.7, LYP inh 2 6.3, S1P2 ag -0.7, PTPN22 act -3.1 and GALR2 ag -1.1.
For CCN(CC)S(=O)(=O)c1ccc(Oc2ccc(S(=O)(=O)N(CC)CC)cc2)cc1 the results were GALR2 blocker 6.1, S1P2 blocker 72.1*, LYP inh 2 8.3, S1P2 ag -4.4, PTPN22 act -6.4 and GALR2 ag -1.4.
For CCCCOc1ncnc2c1[nH]c1ccc(OCC)cc12 the results were GALR2 blocker 15.1, S1P2 blocker -7.6, LYP inh 2 -0.6, S1P2 ag -4.1, PTPN22 act 4.0 and GALR2 ag -3.6.
COc1ccc(C(=O)C2CN(c3ccccc3)CC2c2ccc(Cl)cc2)cc1 (stereo not given) was read as GALR2 blocker 9.9, S1P2 blocker -8.4, LYP inh 2 -10.8, S1P2 ag -2.5, PTPN22 act 8.1 and GALR2 ag 0.7.
Screening O=C(NC(Nc1ncc(S(=O)(=O)c2ccc([N+](=O)[O-])cc2)s1)(C(F)(F)F)C(F)(F)F)c1ccc(Cl)cc1 returned GALR2 blocker 15.7, S1P2 blocker 47.1*, LYP inh 2 -14.7, S1P2 ag -6.4, PTPN22 act 10.0 and GALR2 ag -3.2.
COC(=O)[C@@H]1C[C@]2(OC(=O)c3ccccc3)C=CC(=O)C[C@@H]2N1C(=O)OCc1ccccc1 was read as GALR2 blocker 28.0* and GALR2 ag -1.0.
COc1ccccc1-c1c(C#N)c(N)nc2c1CCc1ccccc1-2 was read as GALR2 blocker 11.7 and GALR2 ag 5.7*.
Cc1nn(-c2ccc([N+](=O)[O-])cc2)c2c1C(c1cccc(Br)c1)N1C(=N2)C(=O)Nc2ccccc21 (stereo not given) was read as GALR2 blocker 5.8 and GALR2 ag 0.3.
For Cc1n[nH]c(C)c1N1C(=O)c2cccc3cc(Br)cc(c23)C1=O the results were GALR2 blocker -4.5, S1P2 blocker -10.1, LYP inh 2 7.5, S1P2 ag -5.0, PTPN22 act -5.3 and GALR2 ag -0.5.
For Cc1nn(-c2ccccc2)c(Cl)c1/C=N/Nc1ccc(S(=O)(=O)Nc2ccccc2C(=O)O)cc1[N+](=O)[O-] the results were GALR2 blocker -4.3, S1P2 blocker -5.3, LYP inh 2 24.3*, S1P2 ag -3.0, PTPN22 act -22.3 and GALR2 ag -2.1.
For Cn1c2ccc(Cl)cc2c2nc3ccccc3nc21 the results were GALR2 blocker 0.9, S1P2 blocker -53.4, S1P2 ag 23.9* and GALR2 ag -0.5.
COc1ccc(-c2cc(C(=O)Nc3c(Cl)cc(Cl)cc3Cl)c3ccccc3n2)cc1OC was read as GALR2 blocker -0.1 and GALR2 ag 4.9*.
`O=[N+]([O-])c1cc(Cl)cc(C2=NCCN2)c1` gave GALR2 blocker 0.6, S1P2 blocker -6.5, LYP inh 2 -2.4, S1P2 ag -5.5, PTPN22 act 4.3 and GALR2 ag -0.6.
